Screens as filed in PubChem.
PfHsp90 yeast 2: inhibits growth of yeast expressing Plasmodium falciparum Hsp90 | S. cerevisiae expressing PfHsp90, BacTiter-Glo ATP, 48 h; yeast lacking PDR1 and PDR3 efflux regulators | inhibition, % at 9.4 µM | actives 0.32% (n = 310,000) | AID 504621;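 active = every replicate shows inhibition above about 80%, whatever the replicate mean, limit read from the data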;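 also: 0% = DMSO neutral controls and 100% = 20 µM radicicol positive controls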
TIM10 inh: inhibits growth of TIM10 yeast strain | actives 1.4% (n = 330,000) | AID 463195 | inhibition, % at 10 µM | S. cerevisiae TIM10 strain growth, BacTiter-Glo luminescence, 24 h;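 active = inhibition of 40% or more at the single tested concentration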;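 also: wild-type TIM10 isogenic control strain grown at permissive 25 °C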
tim10-1 inh: tim10-1 yeast growth inhibition | S. cerevisiae tim10-1 ts strain growth, BacTiter-Glo, 24 h | inhibition, % at 20 µM | actives 2.2% (n = 330,000);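 active = inhibition of at least 40%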;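 also: mutant grown at 25 °C; 0% = DMSO wells with yeast and 100% = wells holding no yeast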
SKKanGAS inh: inhibitors of SKKanGAS S. pyogenes growth in kanamycin (SK-promoter or general growth effect) | BacTiter-Glo, 6 h | inhibition, % at 7.5 µM | actives 1.3% (n = 300,000) | AID 1662;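 active = mean replicate score, as percent of positive control median, at least 50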;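 also: strain carries kanamycin resistance gene driven by streptokinase promoter and grows in 40 µg/ml kanamycin; loss of luminescence reflects streptokinase promoter inhibition or plain growth inhibition; 0% = median of DMSO wells and 100% = positive control at its reference dose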
tim23-1 inh: tim23-1 yeast growth inhibition; S. cerevisiae tim23-1 growth, BacTiter-Glo luminescence, 24 h; inhibition, % at 20 µM; actives 1.3% (n = 330,000); AID 463212;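 active = growth inhibition of the mutant yeast at or above 50%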;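 also: temperature-sensitive mutant grown at 25 °C; plate controls were DMSO-treated mutant yeast for no effect and medium wells lacking yeast for full effect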
Numbers without * were called inactive; · = no result given. Only some compounds are listed: those with a hit (about 4.4% of all), similar ones and a draw of the others.

SMILES	PfHsp90 yeast 2	TIM10 inh	tim10-1 inh	SKKanGAS inh	tim23-1 inh
C/C(=N\NC(=O)c1ccccc1O)c1c(O)n(C2CCCCC2)c(=O)[nH]c1=O	7	1	-5	50*	3
CCCCC/C=C\C/C=C\C/C=C\C/C=C\CCCC(=O)Nc1ccc(O)cc1	·	·	·	107*	·
Oc1ccc(O)c2c1C1(Cl)C(Cl)=C(Cl)C2(Cl)C1(Cl)Cl	107*	·	·	·	·
CCCCCn1c(=O)c(C(=O)Nc2cnccn2)c(O)c2ccccc21	11	22	7	81*	35
O=c1cccc2n1CC1CNC[C@H]2C1	15	7	5	·	5
O=c1oc2ccccc2c(O)c1C(c1ccc([N+](=O)[O-])cc1)c1c(O)c2ccccc2oc1=O	-34	·	·	62*	·
C/C(=N\N1CCCCCC1)c1c(O)n(-c2ccccc2C)c(=O)[nH]c1=O	20	19	20	-1	23
CCCCNC(=O)c1c(N)n(CCCOC)c2nc3ccccc3nc12	·	27	22	17	42
CCN(C(=O)COC(=O)Cc1ccccc1)c1c(N)n(Cc2ccccc2)c(=O)[nH]c1=O	·	-4	3	·	0
CCCCCCn1c(=O)c(C(=O)Nc2ncccc2C)c(O)c2ccccc21	12	-29	-15	94*	-4
CCCCCCCn1c(=O)c(C(=O)Nc2cnccn2)c(O)c2ccccc21	30	8	-25	60*	34
COc1ccc(-c2nn(CCC#N)cc2C(=O)NCc2ccccc2)cc1OC	12	-6	-10	-2	-16
CC1=CC2OC3CC4OC(=O)C=CC=CC(=O)OCCC(C)C(O)C(=O)OCC2(CC1)C4(C)C31CO1 (centres undefined)	105*	·	·	·	·
O=P(Oc1ccccc1)(Oc1ccccc1)N1CCN(c2ccc(F)cc2)CC1	-33	10	-18	-1	8
CCCCCn1c(=O)c(C(=O)Nc2nc(CC(=O)OCC)cs2)c(O)c2ccccc21	-26	-1	5	71*	9
CCCC1COC(Cn2cncn2)(c2ccc(Cl)cc2Cl)O1 (centres undefined)	107*	-47	-46	0	-402
Cc1c(CC(=O)N2C[C@H]3C[C@@H](C2)c2cccc(=O)n2C3)c(=O)oc2cc(O)c(Cl)cc12	8	-1	3	0	14
COc1ccc(/C=C/C(=O)c2c(O)n(CCC3=CCCCC3)c(=O)[nH]c2=O)cc1	3	6	7	58*	10
c1ccc(Cn2ccnc2)cc1	7	5	-9	0	-11
Clc1ccc(CSC(Cn2ccnc2)c2ccc(Cl)cc2Cl)cc1 (centres undefined)	90*	-167	-37	·	5
CCCCn1c(=O)c(C(=O)Nc2ncccc2C)c(O)c2ccccc21	-23	-14	-5	107*	9
CN1C(=O)/C(=C/c2ccc(Cl)s2)C(=O)NC1=S	94*	·	·	0	·
CCCCn1c(O)c(C(C)=Nc2cccc(C(=O)O)c2)c(=O)[nH]c1=O	·	-13	-9	3	17
C[C@]12CCC(=O)C=C1C=CC1C2CC[C@]2(C)C(=O)CCC12 (some centres undefined)	2	9	-2	·	3
Cc1ccc(-c2cc(-c3ccc(C)cc3)[n+](-c3ccc(C(=O)O)cc3)c(-c3ccc(C)cc3)c2)cc1	-5	-2	5	0	1
SMILES	PfHsp90 yeast 2	TIM10 inh	tim10-1 inh	SKKanGAS inh	tim23-1 inh
CC1=CC(C)CC(C)OC(=O)CC(c2ccc(O)cc2)NC(=O)C(Cc2c(Br)[nH]c3ccccc23)N(C)C(=O)C(C)NC(=O)C(C)C1 (centres undefined)	105*	·	·	·	·
COC[C@H]1OC(=O)c2coc3c2[C@@]1(C)C1=C(C3=O)[C@@H]2CCC(=O)[C@@]2(C)C[C@H]1OC(C)=O	106*	·	·	·	·
Cc1ccc(OP(=O)(Nc2cccc(C)c2)Oc2ccc(C)cc2)cc1	-3	8	30	76*	27
COC(=O)C1=C(C(=O)OC)SC2(S1)C(C(=O)OC)=C(C(=O)OC)Sc1c2ssc1=O	117*	·	·	·	·
CC(C)(C)c1ccc(CSc2cnn(C(C)(C)C)c(=O)c2Cl)cc1	17	8	-8	59*	0
COc1cc2cc(C(=O)N3CC(COS(C)(=O)=O)c4ccc(O)cc43)[nH]c2c(OC)c1OC (centres undefined)	104*	·	·	·	·
CCC(C)N1C(=O)NC(=O)C2(Cc3cc(C)ccc3N(C)C2)C1=O (centres undefined)	-35	9	15	3	16
CCC(C)/C=C(C)/C=C/C1=CC2=C(Cl)C(=O)C(C)(OC(C)=O)C(=O)C2=CO1 (centres undefined)	11	14	16	24	14
Cc1ccc2c(c1)C1CN(C)CCC1N2C(=O)c1cn(-c2ccccc2)nc1-c1ccccc1 (centres undefined)	-5	11	11	-3	20
Oc1c(Cl)cccc1Cc1cc(Cl)cc(Cl)c1O	109*	·	·	·	·
C=CCN1C[C@@H](C)N(C(c2ccc(C(=O)N(CC)CC)cc2)c2cccc(OC)c2)C[C@@H]1C (some centres undefined)	-4	8	17	·	-1
COC(=O)C1=C(c2ccccc2)C[C@@H]2CC[C@H]1N2C(=O)NCCCOC(C)C	4	-4	3	1	15
O=C(/C=C/c1c[nH]c2ccccc12)c1c(O)n(CCc2ccccc2)c(=O)[nH]c1=O	-12	-8	-10	85*	4
CCCCCCn1c(=O)c(C(=O)Nc2nnc(C)s2)c(O)c2ccccc21	·	3	10	-6	8
CC(C)(O)C(=O)Nc1ccc([N+](=O)[O-])c(C(F)(F)F)c1	26	7	13	·	15
O=C(N/N=C/c1c(O)n(CCC2=CCCCC2)c(=S)[nH]c1=O)c1ccccc1	0	16	2	97*	26
C=C1C(=O)O[C@@H]2C[C@@H](C)[C@@H]3C4OC4C(=O)[C@@]3(C)[C@@H](O)[C@H]12 (some centres undefined)	10	22	23	-5	28
CCCCn1c(O)c(/C=N/NC(=O)c2ccncc2)c(=O)[nH]c1=S	-4	-17	-31	106*	-9
Cc1c(C(=O)Nc2ccccc2)cc(-c2ccccc2)n1CCCN1CCOCC1	·	27	26	0	37
CCCCCCC(=O)N/N=C/c1c(O)n(CCCC)c(=S)[nH]c1=O	7	3	22	84*	13
CCOc1cc2c(cc1OCC)-n1cccc1C(c1ccc(F)c(OC)c1)NC2 (centres undefined)	19	9	20	1	25
CCCCn1c(O)c(C(C)=Nc2ccc(OCC)cc2)c(=O)[nH]c1=O	-14	7	22	65*	37
CN1CCN(c2ccc(S(C)(=O)=O)cc2[N+](=O)[O-])CC1	-13	-6	7	0	5
CC1Oc2cc3c(-c4c(O)cc(O)c5c(O)c6c(cc45)OC(C)C(C)C6=O)c(O)cc(O)c3c(O)c2C(=O)C1C (centres undefined)	-41	0	6	107*	24
